# Screens: PubChem BioAssay, Sanford-Burnham Center for Chemical Genomics
# CRFR2-BP ag: agonists of human CRF-binding protein/CRF-R2 receptor complex; HEK293 CRF-R2/CRF-BP, calcium dye fluorescence (FLIPR); percent of saturating CRF peptide response; activation, % at 13.2 µM; actives 0.46% (n = 350,000); AID 588473;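 active = activation of at least 50%, plus an integration ratio under a set limit after plate pattern correction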;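 also: plate controls were neutral control wells without compound for no effect and CRF at EC100 for full effect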
# hiPSC survival: increases survival of single human iPS cells | hiPSC single-cell survival, ATPlite luminescence; 100% = ROCK inhibitor wells, 0% = DMSO | survival enhancement, % at 20 µM | AID 602274 | actives 0.044% (n = 360,000); in the data active = survival enhancement above about 18%;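 also: cells exposed to compounds for 16 hours before the ATP read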
# CRFBP-R2 block: antagonists of CRF-binding protein/CRF-R2 receptor complex | HEK293 CRF-R2/CRF-BP, CRF-induced calcium fluorescence | inhibition, % at 11.8 µM | actives 0.59% (n = 350,000);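 active = inhibition of the ligand-induced calcium signal above about 50% at the single tested concentration, limit read from the data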
# H9c2 protect: protects H9c2 cardiomyocytes from peroxide injury; actives 0.63% (n = 360,000); protection from H2O2 cell death, % at 20 µM; AID 588492; H2O2 injury protection, ATPLite, 2 h;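 active = compounds giving at least 50% protection of heart cells from peroxide-induced death in the single-dose screen, raw or plate-pattern-corrected value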;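 also: 0% = DMSO wells with peroxide and 100% = DMSO wells without peroxide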
# SKN-1 block: inhibitors of C. elegans SKN-1. C. elegans VP596 Pgst-4::GFP/RFP ratio, acrylamide-induced, 24 h. inhibition, % at 21.8 µM. actives 0.49% (n = 360,000). AID 624304;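 active = interference check ratio from 0.5 to 1.5 plus GFP to RFP signal ratio inhibition reaching or exceeding a fixed threshold, cut at about 30% in these data, passing the limit was not always enough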
# H9c2 TAG inh: triacylglycerol accumulation inhibition. actives 0.66% (n = 230,000). AID 651582. inhibition, % at 12.5 µM. H9c2 cells, Nile Red lipid (TAG) fluorescence; cells loaded with 200 µM oleic acid;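 active = pattern-corrected inhibition of lipid staining of at least 50% with the nuclear-stain viability signal not falling by more than 50%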;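 also: 0% = DMSO wells and 100% = triacsin C control wells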
# * marks the source's active call; other numbers are inactive results; . = not tested or not shown. Sampled rows, rich in hits. Any-hit rate of the full collection: about 2.5%.
SMILES,CRFR2-BP ag,hiPSC survival,CRFBP-R2 block,H9c2 protect,SKN-1 block,H9c2 TAG inh
CCSc1nnc(NC(=O)c2ccco2)s1,-3.0,-1.4,9.3,-7.1,-6.8,-9.7
c1ccc2c(c1)nnn2-c1ncnc2sc3c(c12)CCCC3,-0.2,-3.9,62.2*,-0.6,2.4,.
COc1cc2c(cc1[N+](=O)[O-])-c1ccccc1C2,87.2*,-1.1,-94.1,-8.2,9.0,6.5
CC(=O)NC(CCc1ccc(Cl)c(Cl)c1)c1cccc(O)c(=O)c1 (stereo unspecified),1.0,2.8,-19.5,61.4*,9.6,-9.2
CCOC(=O)Nc1ccc(Oc2ccccc2)cc1,1.0,2.1,56.9*,-3.4,22.1,17.1
Fc1ccccc1Nc1nc2ccccc2n2nnnc12,1.6,-2.0,-1.7,46.9,10.0,5.8
N#CC1=C(N)SC(N)=C(C#N)C1CCc1ccccc1,103.1*,2.0,-41.1,-9.9,8.0,7.5
CN(C)CCCNC(=O)c1ccccc1Oc1ccccc1,1.9,0.5,58.9*,4.8,16.6,0.2
c1ccn2cc(-c3ccc4c(c3)OCCO4)nc2c1,0.0,-5.3,29.2,-35.6,37.7*,-3.0
O=C(O)c1ccc(-n2ncc3c2/C(=C/c2cccc([N+](=O)[O-])c2)CC3)cc1,-6.0,-0.7,72.5*,11.2,14.0,-7.3
COCCCn1cnnc1SC(C)C(=O)Nc1ccc(S(=O)(=O)N2CCOCC2)cc1 (stereo unspecified),-0.3,0.9,2.0,-0.5,25.7,-16.0
O=C1N/C(=C/c2ccc(N3CCOCC3)o2)C(=O)N1c1ccccc1,-0.4,-1.2,56.4*,-4.5,6.5,.
O=c1c2ccccc2ccc2ccccc12,-1.4,3.4,7.1,-9.3,35.5*,-6.7
CC(=O)N1CCc2c(sc(NC(=O)C3CCCCC3)c2C(N)=O)C1,29.9,-0.2,4.9,10.7,-6.5,-8.7
CCCCN(C(C)=O)c1ccc(S(=O)(=O)NC2=NCCCCC2)cc1NC(C)=O,1.4,0.0,-2.4,2.6,8.5,7.4
CC1C/C(=C/c2ccncc2)C(=O)/C(=C/c2ccncc2)C1 (stereo unspecified),-1.7,52.7*,18.4,-16.7,2.8,30.1
Clc1ncc(CN2CCN(Cc3ccccc3)CC2)s1,-0.4,-3.1,8.4,0.1,-8.4,22.4
Cc1ccc(S(=O)(=O)NCC(=O)N(CCc2ccccc2)CC(=O)NCc2ccco2)cc1,-1.3,0.2,11.6,8.6,6.3,-19.0
CN(C1CCCCC1)S(=O)(=O)c1ccc(C(=O)N2CCN(c3nc4ccccc4s3)CC2)cc1,16.9,-1.6,-90.1,-3.1,-5.5,.
CCOc1ccc(NC(=O)CCNS(=O)(=O)c2cccc3nonc23)cc1,0.6,0.9,54.9*,7.7,-5.1,.
COc1ccc(/C=C/C(=O)c2ccccc2O)cc1CN1CCOCC1,1.1,-3.3,12.4,83.5*,4.3,27.1
O=C(NC(=S)NCCc1ccccc1)C1CCCCC1,-1.6,-2.6,-42.2,-3.5,2.6,-6.9
COc1cccc(C2C(C(=O)c3sc(C)nc3C)=C(O)C(=O)N2CCN2CCOCC2)c1OC (stereo unspecified),0.3,-1.9,9.9,2.7,2.8,-0.4
CC(=O)Nc1ccc(S(=O)(=O)NCC2CC3CCC2C3)cc1 (stereo unspecified),-1.9,-0.4,0.5,-7.9,-22.0,-17.5
CCN(CC(=O)Nc1ccc(OC)cc1)C(=O)c1ccc2[nH]c3c(c2c1)CC(C)CC3 (stereo unspecified),0.5,-0.8,-3.6,3.6,-19.9,19.7
SMILES,CRFR2-BP ag,hiPSC survival,CRFBP-R2 block,H9c2 protect,SKN-1 block,H9c2 TAG inh
CCCN1Cc2cccc(C(=O)NCc3cccs3)c2C1=O,0.6,-0.6,57.6*,-0.1,-5.2,-7.6
COc1ccc(OC)c(CN2C(=O)c3ccccc3C2c2nnnn2Cc2ccccc2)c1 (stereo unspecified),.,-0.9,.,.,6.1,.
CC(=O)Nc1cc2nn(-c3ccccc3)nc2cc1Cl,-0.2,-2.5,-2.1,-15.2,-3.1,-7.3
O=C(O)c1ccc(S(=O)(=O)c2ccccc2)cc1,0.2,-0.6,-0.1,9.7,40.4*,-5.5
C=CCC[C@@H](Cc1ccc(F)cc1)C(=O)OC[C@H](Cc1c[nH]c2ccccc12)NC(=O)[C@@H](CC=C)CC(=O)NCCO,58.1*,0.4,-27.0,12.7,0.3,17.0
O=C(NCCc1ccc(F)cc1)N[C@@H](Cc1ccccc1)C(=O)O,2.3,-0.6,-19.7,-1.3,6.6,.
CC(C)=CCC/C(C)=C/CNC(=O)C[C@H]1C[C@H](C(=O)N(C(C)C)C(C)C)[C@@]2(C)c3[nH]c4ccc(Cl)cc4c3CCN2C1=O,-0.2,-2.2,15.4,-35.7,12.2,45.7
O=C(Nc1ccc(N2CCCCC2)cc1)c1cccnc1,0.3,-3.9,-3.5,-22.2,11.8,.
CCOC(=O)C1CCCN(C(=O)c2cccc(Cl)c2)CC1 (stereo unspecified),.,-0.7,.,-1.9,-1.9,11.2
COC(=O)c1sc(NC(=S)NC(=O)c2cccc(C)c2)nc1C,64.6*,1.0,17.3,-12.8,0.7,-7.9
Cc1ccc(Nc2nc(N)nc(-c3oc4ccccc4c3C)n2)cc1,2.6,-0.3,-2.4,-4.3,-4.1,57.6*
CCOc1cc(N2CCOCC2)c(OCC)cc1NC(=O)c1ccccc1C,-1.1,0.4,-6.1,13.2,-2.8,3.3
Cc1ccc(Nc2nc(N/N=C/c3c[nH]c4ccccc34)nc(N3CCOCC3)n2)cc1,-2.4,-3.4,-20.6,25.9,10.5,.
CC(C)c1cc(N2CCN(C(=O)c3ccco3)CC2)n2c(nc3ccccc32)c1C#N,-4.0,1.8,-0.4,51.6*,-9.2,21.3
CCOC1=C2[C@H](c3cccc(Cl)c3)N(S(=O)(=O)c3ccc(C)cc3)C[C@H]2n2c(=O)n(-c3ccccc3)c(=O)n2C1,.,-1.0,.,-1.1,13.3,.
CCCS(=O)(=O)NC(=O)C1(C)CCN(C(=O)c2ccc(C#N)cc2)C1 (stereo unspecified),.,-1.1,.,-1.5,7.7,-5.7
CC(C)CC1C(C#N)=C(N)SC(N)=C1C#N,50.2*,-1.7,-56.4,-10.4,-1.2,.
Oc1c(N=Nc2ccc(F)cc2)ccc2ccccc12,0.7,-0.5,19.4,-19.1,72.8,.
CN(C)S(=O)(=O)c1ccc(N2CCCC2)c(C(=O)NCc2cccc(C(F)(F)F)c2)c1,-1.0,-1.3,-17.6,2.7,47.1*,13.8
Cc1cc(C)n(-c2nc3ccccc3n3cnnc23)n1,-2.4,1.9,-3.3,1.9,38.1*,1.7
CCCN1C(=O)c2cc(C(=O)Nc3cccc(C(C)=O)c3)ccc2C1Nc1cccc(C(C)=O)c1 (stereo unspecified),1.7,0.2,15.0,51.9*,-0.3,13.2
COc1cc2c(=O)[nH]c3cc([N+](=O)[O-])ccc3c2cc1[N+](=O)[O-],1.2,2.6,-8.9,2.9,4.7,17.2
Cc1cc(C)cc(C(=O)N2CC(=O)Nc3ccccc32)c1,-2.1,-0.3,-7.2,-2.5,-1.5,55.2*
CC1=NN(S(=O)(=O)c2ccc(C)cc2)C(=O)c2ccccc2O1,-0.9,-0.7,-9.4,-0.1,0.1,-8.6
